Compounds with a hit are over-represented: about 19% of the library has one in this group of screens.
Shiga toxin inh – Shiga toxin inhibition; 290,000 tested, 9.2% active; Vero cells, Shiga toxin protein synthesis inhibition reporter; inhibition, % at 38.7 µM; in the data active means inhibition mostly above about 28%, no sharp cut-off; inactive means mostly below about 43%
SARS PLpro yeast – blocks SARS-CoV papain-like protease in a yeast assay; S. cerevisiae expressing SARS-CoV PLpro, growth rescue; Potency, µM (highest dose often 32.9 µM), actives largely listed as activators; 330,000 tested, 0.19% active; AID 485353; calls by dose curve; further: nearly all actives have a fitted effect of over 55% in size
Pf growth 96h – P. falciparum growth inhibition at 96 hours; P. falciparum luciferase reporter growth, 96 h; Potency, µM (series often up to 28.7 µM), actives largely listed as inhibitors; 320,000 tested, 6.9% active
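Plates of compound plus infected erythrocytes (2% hematocrit, 0.05% parasitemia final) incubate 96 hours, 37 C, 5% CO2. Detection reagent added; reduced luminescence from the parasites' luciferase reporter flags inhibition.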
Pf growth 48h – inhibits P. falciparum growth in the first generation, 48 h. P. falciparum luciferase growth in erythrocytes, 48 h. Potency, µM (highest dose often 28.7 µM), most hits filed as inhibitors. 310,000 tested, 5.9% active
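A one-generation exposure of luciferase-tagged malaria parasites in RPMI 1640/Albumax erythrocyte culture, 37 C and 5% CO2. Inhibition is inferred from decreased luminescence after adding detection reagent.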
Cycloheximide cs – counter-screen for Shiga toxin inhibitors: cycloheximide protein synthesis inhibition; cell reporter, cycloheximide protein synthesis inhibition counterscreen; max response, %; 300,000 tested, 12% active; AID 2314; in the data active means max response mostly above about 13%, no sharp cut-off; inactive means mostly below about 14%; further: read at 38.3 µM for the half of the compounds with a filed dose
AMA1-RON2 inh – disrupts binding of P. falciparum AMA1 to RON2. AlphaScreen AMA1-biotinylated RON2 peptide binding. Potency, µM (doses to about 58.2 µM), usual class: inhibitors. 360,000 tested, 0.2% active. AID 720542; further: nearly all actives have a fitted effect of over 45% in size
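AMA1 (3D7) with his tag at 25 nM final met compounds first, then biotinylated RON2 peptide at 25 nM; detection used donor plus acceptor beads, 10 µg/mL apiece, read by AlphaScreen after 30 min at room temperature.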
A number is an active result; 0 = inactive; ? = inconclusive; - = no result shown; [ ] = another dose, or the depositor's remark. Unless noted, the call rests on the fitted dose curve; in most records, active means well fitted curve in the direction sought with a large enough effect; inconclusive means small, poorly fitted or top-dose-only effect, or another doubt; inactive means no such curve, though single readings can be large; an effect the other way counts as inactive or inconclusive.

SMILES | Shiga toxin inh | SARS PLpro yeast | Pf growth 96h | Pf growth 48h | Cycloheximide cs | AMA1-RON2 inh
COC(=O)C[C@@H]1CC[C@@H](NS(=O)(=O)c2ccc(F)cc2)[C@@H](CO)O1 | - | - | - | - | - | 0
COC(=O)C[C@@H]1OC[C@H](Cc2ccccc2)N1S(=O)(=O)c1ccc(C)cc1 | - | - | - | - | - | 0
Cc1ccc(OCCn2nc3ccccc3n2)c(C)c1 | 38.4 | 0 | - | 0 | 32.5 | 0
CC(C)CCN1CCN(CC(c2ccccc2)c2ccccc2)CC1CCO (stereo not drawn) | 0 | 0 | ? | 3.7µM | 0 | 0
CCCCN(C)C(=O)CCCc1c[nH]c2ccccc12 | 42 | 0 | 0 | ? | 17 | 0
O=S(=O)(NC(=NCCc1ccc(Cl)cc1)c1ccccc1Cl)c1cccs1 | 0 | 0 | ? | 0 | 0 | 0
Cc1cccc(C)c1NC(=O)CSc1nc(-c2ccco2)cc(C(F)(F)F)n1 | 0 | 0 | 0 | ? | 0 | 0
N#Cc1c(N)n(CCOC(=O)c2cccc([N+](=O)[O-])c2)c2nc3ccccc3nc12 | 0 | 0 | 8.3µM | ? | 0 | 0
Cc1nc(NC(N)=S)sc1C(=O)Nc1ccccc1 | 0 | ? | ? | 0 | 0 | 0
Cc1cc(C)c2c(N)c(C(=O)c3ccc(Cl)cc3)sc2n1 | 0 | 0 | 0 | ? | 0 | 0
CC(=O)Nc1ccc(NC(=O)c2ccc(N(C)S(=O)(=O)c3ccc(C)cc3)cc2)cc1 | 0 | 0 | 10µM | 0 | 0 | 0
O=C(Nc1ccccc1C(=O)N1CCOCC1)c1ccc(Br)cc1 | 0 | 0 | 0 | 0 | 0 | 0
COc1cc(C(=O)COC(=O)c2ccco2)cc(OC)c1OC | - | 0 | - | - | - | 0
Nc1ccc(-c2nc3ccc(N)cc3o2)cc1 | 0 | 0 | 0 | - | 39 | 0
S=C(Nc1ccc2nccnc2c1)N1CCOCC1 | 48.2 | 0 | ? | 0 | 36.9 | 0
Cc1ccc(OC(=O)c2cccnc2)cc1 | 0 | 0 | 11.7µM | 0 | 0 | 0
CS(=O)(=O)c1ccc(CNC(=O)C2(C(F)(F)F)CC(CCCO)CCCO2)cc1 (stereo not drawn) | 0 | - | - | - | 0 | 0
O=C(CNC(=O)C1COc2ccccc2O1)Nc1ccc(F)c(F)c1 (stereo not drawn) | - | 0 | - | - | - | 0
COc1ccccc1NCC(=O)c1ccc(C)c(C)c1 | - | 0 | 0 | 0 | 16 | 0
O=C(Cc1cccs1)NCc1ccc2c(c1)OCO2 | 53 | 0 | 0 | 0 | 17 | 0
CCOC(=O)c1ccc(N=C2SC(C(=O)NC)CC(=O)N2Cc2ccc(F)cc2)cc1 (stereo not drawn) | 0 | 0 | 1.65µM | 0 | 0 | 0
Cc1ccc2oc(C(=O)N3CCCCCC3)c(C)c2c1 | 110.1 | 0 | 13.1µM | 0 | 70.6 | 0
O=C(CCCCCn1c(=S)[nH]c2ccccc2c1=O)N1CCC2(CC1)OCCO2 | 0 | 0 | 0 | 8.3µM | 0 | 0
COC(=O)CC1C(=O)NCCN1C(=O)c1cc([N+](=O)[O-])ccc1Cl (stereo not drawn) | 0 | 0 | 0 | 0 | 0 | 0
Cc1ccc(C)c(OCc2nnc(N)s2)c1 | 0 | 0 | ? | 0 | 0 | 0
SMILES | Shiga toxin inh | SARS PLpro yeast | Pf growth 96h | Pf growth 48h | Cycloheximide cs | AMA1-RON2 inh
CCOC(=O)NC(O)C(=O)c1cccs1 (stereo not drawn) | 0 | 0 | 5.22µM | 0 | 0 | 0
CC1CCN(CCCCOc2ccccc2-c2ccccc2)CC1 | 0 | 0 | 0 | 10.4µM | 0 | 0
CCC(=O)Nc1ccccc1C(=O)OCC(=O)c1ccc2ccccc2c1 | 0 | 0 | - | 0 | 0 | 0
O=C(Nc1ccc(Cl)cn1)c1ccc(COc2ccccc2Br)o1 | 162 | 0 | 0 | 0 | 61 | 0
Cc1ccc(NC(=S)NCc2cccs2)cc1 | 0 | ? | 0 | - | 31 | 0
CCc1noc(C)c1C(=O)N(CCOC)c1c(N)n(CC(C)C)c(=O)[nH]c1=O | 0 | ? | 0 | 0 | 0 | 0
Cc1c(C(=O)N2CCCCC2)oc2ccc(Br)cc12 | - | 0 | 0 | 0 | - | 0
C/C=C/c1ccc(OCCSc2nc(C)cc(=O)[nH]2)c(OC)c1 | 77 | 0 | 0 | ? | 24 | 0
O=c1[nH]ncc(N/N=C\c2ccc(O)cc2O)c1Cl | 0 | 0 | ? | 0 | 0 | 0
Cc1ccc(NC(=O)COC(=O)c2nn(C)c(=O)c3ccccc23)cc1F | - | 0 | - | - | - | 0
O=C(CNc1ccc2ccccc2c1)N/N=C/c1ccc(OC(=O)/C=C/c2ccco2)cc1 | 0 | 0 | 0 | 8.28µM | 0 | 0
O=C(N/N=C/c1ccc([N+](=O)[O-])cc1)c1[nH]ncc1Br | 82 | 0 | 0 | 0 | 47 | 0
O=C(CCS(=O)(=O)c1ccccc1)NNC(=O)CSc1ccccc1F | - | 0 | - | - | - | 0
Cc1ccc(-n2c(C)cc(C(=O)CSc3nncs3)c2C)cc1 | 105 | 0 | 0 | 0 | 45 | 0
C=CCn1c(SCC(=O)N2CCCCC2)nnc1-c1ccncc1 | 0 | 0 | 0 | 0 | 0 | 0
Cc1cc(C)[n+](Cc2ccccc2)cc1C(N)=O | - | - | - | - | - | 0
CCCCN(CC)CCNC(=O)c1cc2c(-c3ccccc3F)nn(C)c2s1 | 0 | 0 | 0 | 2.1µM | 0 | 0
CC(CC(=O)Nc1ccc2c(c1)OCO2)c1ccccc1 (stereo not drawn) | 0 | 0 | 0 | 0 | 15 | 0
Cc1ccc2nc(-c3cccc(NC(=O)c4ccco4)c3)[nH]c2c1 | 43 | 0 | - | ? | 50 | 0
O=C1NC[C@@H](CCCCN2C[C@H](Cc3ccc(O)cc3)N(Cc3ccccc3)C(=O)C2=O)N(Cc2ccccc2)C1=O | - | - | - | - | - | 0
CC1CCCCC1NC(=O)C1CCCN(S(=O)(=O)c2ccc(-n3cnnn3)cc2)C1 (stereo not drawn) | 0 | 0 | ? | 0 | 0 | 0
Clc1ccc(Nc2nc(C3CC3)cs2)cc1 | 102 | 0 | 0 | - | 56 | 0
COc1ccccc1/C=C/C(=O)N1CCCC1 | 0 | 0 | 0 | 0 | 33 | 0
O=C(Nc1nnc(S(=O)(=O)N2CCOCC2)s1)c1ccccc1Cl | 0 | 0 | 0 | 0 | 0 | 0
CC(C)N=C(NS(=O)(=O)c1ccc(Br)cc1)c1ccc(Cl)cc1 | 0 | 0 | 0 | 0 | 0 | 0
SMILES | Shiga toxin inh | SARS PLpro yeast | Pf growth 96h | Pf growth 48h | Cycloheximide cs | AMA1-RON2 inh
COc1ccc(NC(=O)CN(C)C(=O)c2ccc(N3CCCCC3)c([N+](=O)[O-])c2)cc1 | - | 0 | 0 | 0 | - | 0
COC(=O)C1=C(Nc2ccc(C)cc2)C=C(C)C(C(=O)OC)C1c1cccc(OC)c1 (stereo not drawn) | 0 | 0 | 1.65µM | 2.62µM | 0 | 0
COc1ccc2oc(C(=O)N3CCN(C(c4ccccc4)c4ccccc4)CC3)c(C)c2c1 | - | 0 | 4.7µM | 3.7µM | - | ?
CC(=O)c1c(C)[nH]c(C(=O)OC(C)C(=O)Nc2ccc(C)c(S(=O)(=O)N3CCOCC3)c2)c1C (stereo not drawn) | - | 0 | 5.22µM | 9.28µM | - | 0
O=C(CCn1cccn1)Nc1ccc2c(c1)OCCO2 | 92 | 0 | 0 | 0 | 57 | 0
CCOc1ccccc1-n1nnnc1SCc1nc2ccccc2s1 | 168 | 0 | 0 | 0 | 48 | 0

Screening data deposited in PubChem by National Center for Advancing Translational Sciences (NCATS).
